Data: PubChem BioAssay (NCI)
Compounds without any hit were thinned out: in the full panel of roughly 83,000, 20% have a hit.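 96-well plates, one dose, 48 hours. Percent growth reported; active if below 10.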 Values without a mark were called inactive. Calls of active or inactive are those of the source.

Tests used:
Assay in all cases: NCI-60 one-dose screen, 48 h (100 = growth as untreated, 0 = no growth, -100 = all killed)
Details in all cases: 10 µM unless noted
[1] = test system: HCT-15 colon
[2] = test system: HT29 colon
[3] = test system: SNB-75 CNS
[4] = test system: SNB-19 CNS
[5] = test system: U251 CNS
[6] = test system: PC-3 prostate
[7] = test system: SK-MEL-5 melanoma
[8] = test system: UACC-62 melanoma
[9] = test system: LOX IMVI melanoma
[10] = test system: SK-MEL-28 melanoma

| SMILES | growth [1] | growth [2] | growth [3] | growth [4] | growth [5] | growth [6] | growth [7] | growth [8] | growth [9] | growth [10] |
| --- | --- | --- | --- | --- | --- | --- | --- | --- | --- | --- |
| CS(=O)(=O)CCN1CC2CCCC(C2)C1 | 99.5% | 96.7% | 94.1% | 99.8% | 101% | 90.1% | 104% | 102% | 104% | 105% |
| Cc1c(NS(=O)(=O)c2ccccc2)ccc([N+](=O)[O-])c1Cl | 64.9% | 76.4% | 75.4% | 61.7% | 63.5% | 56.2% | 25.8% | 31.2% |  | 70.5% |
| COc1ccc(/C=C\c2cc(OC)c(OC)c(OC)c2)cc1OCC(=O)Nc1nc2ccc(C(F)(F)F)cc2s1 | 15.2% | 92.6% | -6.34% (active) | 33.7% | 18% | 31.5% | 16.8% | 32.1% |  | 32.9% |
| CCOc1ccccc1C(=O)OCC(Cl)(Cl)Cl | 110% | 96.4% | 98.3% | 107% | 102% | 96.5% | 106% | 107% | 104% | 118% |
| O=C1C2CCC1C(N1CCCC1)CC2 (stereo not drawn) | 98.6% | 102% | 79.8% | 102% | 100% | 93.1% | 99.9% | 96.6% | 97.8% | 102% |
| N#C[Se]CCN1C(=O)c2ccccc2C1=O | 53.2% | 13.9% | 2.39% (active) | 38% | 27.4% | 41.8% | 1.73% (active) | 22.7% |  | 25.9% |
| Cn1cc(C=O)c2nccnc21 | 114% | 93% | 78.5% | 110% | 97.1% | 107% | 104% | 102% | 94.5% | 94% |
| CC(C)OC(=O)[C@H](C)NP(=O)(Oc1ccccc1)C1CCCN(O)C1=O (stereo partly drawn) | 93.1% | 91.7% | 108% | 98.8% | 105% | 94.5% | 99.2% | 71.8% | 85.3% | 52.2% |
| Clc1cccc(Cl)c1Cl | 101% | 82.8% | 93.8% | 118% | 98.4% | 103% | 105% | 99.8% | 101% | 109% |
| Nc1ncnc2n[nH]nc12 | 63.4% | 79.7% | 90.6% | 93.5% | 70.1% | 64.5% | 72.5% | 46.7% |  | 87.6% |
| CCOP(=O)(Cc1ccc(C#N)cc1)OCC | 108% | 92.2% | 106% | 97.3% | 95.6% | 84.7% | 104% | 94.1% | 98.3% | 107% |
| COc1ccc2c(c1)c(C1(O)CC(CSC#N)OC1=O)cn2C(=O)c1ccc(Cl)cc1 (stereo not drawn) | 98.7% | 110% | 83.7% | 99.3% | 102% | 96.2% | 111% | 88.6% | 97.8% | 150% |
| Cn1cc(C2=C(c3cn(C4CCN(Cc5ccccn5)CC4)c4ccccc34)C(=O)NC2=O)c2ccccc21 | 85.9% | 14.3% | 57.8% | 101% | 88.4% | 92.2% | 69.2% | 13.7% | 48.5% | 18.7% |
| CC(C)(C)N1CC1C#N (stereo not drawn) | 99.6% | 105% | 98.3% | 97.2% | 100% | 103% | 105% | 104% |  | 110% |
| CC(=O)OC1C(OC/C2=C/C3[C@@H](C(C)C)CC=C(C)[C@@H]3CC(OC(=O)/C=C/c3cn(C)cn3)[C@]3(C)C=C[C@@]2(O)O3)OCC(O)C1O (stereo partly drawn) | 36.2% | 8.89% (active) | -28.6% (active) | 37% | 18.2% | 26.5% | 7.53% (active) | 26.5% | 35.2% | 45.7% |
| Fc1ccc(C2=CCNCC2)cc1 | 109% | 109% | 84.1% | 109% | 96.9% | 101% | 91.9% | 86.4% | 90.1% | 107% |
| NC1CC2CCCCC2CC1(O)c1ccccc1 (stereo not drawn) | 102% | 102% | 80.9% | 103% | 96.4% | 92.8% | 102% | 105% |  | 111% |
| O=[N+]([O-])/C=C\c1ccc(Cl)c(Cl)c1 | 26.1% | -40.4% (active) | 42% | 61.5% | 19.3% | 70.1% | 56.3% | 58.9% | -30.7% (active) | 89.7% |
| CC(=O)[O][Hg][O]C(C)=O | 93.8% | 73.8% | 72.6% | 110% | 84.6% | 86.3% | 102% | 97.2% | 70.9% | 106% |
| CC1(C)[C@H](O)[C@H](F)C[C@@]2(C)Oc3ccc(C(=O)Nc4ccc5c(c4)NC(=O)C54CCN(CCCCC#N)CC4)cc3C[C@H]12 | 45.7% | 16% | 46.8% | 32.2% | 10.6% | 24.4% | -60.7% (active) | -24.4% (active) | 7.04% (active) | 4.12% (active) |
| CCCCCCCOC(C(=O)OCCN(CC)CC)(c1ccccc1)c1ccccc1 | 49.9% | 31.4% | 86.1% | 94% | 77.8% | 61.2% | 78.2% | 103% | 92.2% | 96% |
| CC(=O)O[C@H]1C(=O)[C@@]2(C)[C@H]([C@H](OC(=O)c3ccccc3)[C@]3(O)C[C@H](OC(=O)[C@H](OC(=O)OC[C@H]4COC(C)(C)O4)[C@@H](NC(=O)c4ccccc4)c4ccccc4)C(C)=C1C3(C)C)[C@]1(OC(C)=O)CO[C@@H]1C[C@@H]2O | 5.28% (active) | 2.46% (active) | -20.5% (active) | 11.9% | 15.9% | 21% | 18.2% | 21.7% |  | 49.7% |
| Cc1cc(N(CCCl)CCCl)ccc1/C=N\NC(=O)c1ccncc1 | 88.9% | 98.3% | 87.1% | 106% | 90.5% | 88.9% | 76.1% | 53.1% |  | 99.7% |
| Cn1cc(-c2csc(-c3cn(CCCCN4CCCCC4)c4ccccc34)n2)c2cccnc21 | -74.9% (active) | -85.6% (active) | 53.1% | -32.1% (active) | -72.3% (active) | 51.3% | -92.1% (active) |  | -72.6% (active) | -79.2% (active) |
| Fc1ccc2c(c1)c(-c1nc(-c3c[nH]c4ncccc34)cs1)cn2CCCCN1CCCCC1 | -72% (active) | -97% (active) | -70.5% (active) | -88.5% (active) | -87.7% (active) | -86.5% (active) | -83.1% (active) |  | -79.3% (active) | -86.9% (active) |
| Fc1ccc2c(c1)c(-c1nc(-c3c[nH]c4ncccc34)cs1)cn2CCN1CCOCC1 | 27.2% | 47.7% | 32.9% | 63.7% | 51.7% | 23.3% | 32.2% |  | 56.7% | 75.8% |
| CCCCCCCCCCCCCCCCCC1OC[C@H](COC(=O)O[C@@H](C(=O)O[C@H]2C[C@@]3(O)[C@@H](OC(=O)c4ccccc4)[C@@H]4[C@]5(OC(C)=O)CO[C@@H]5C[C@H](O)[C@@]4(C)C(=O)[C@H](OC(C)=O)C(=C2C)C3(C)C)[C@@H](NC(=O)c2ccccc2)c2ccccc2)O1 (stereo partly drawn) | 96.8% | 15.7% | 59.1% | 49.6% | 46.6% | 45.2% | 75.6% | 46.8% |  | 55.9% |
